PubChem BioAssay AID540333 (Southern Research Specialized Biocontainment Screening …, 2011)
Hit rate of the full screen: of about 10,000 compounds, about 320 (3.2%) were called active. Many of the other results were omitted from the sample, so actives are more common in it than they were. A number with no mark means an inactive call. Cut-off read from the data, not from the text of the source: active = CPE inhibition mostly above about 9.1% (no sharp cut-off); inactive = mostly below about 7.2%.

Test: antivirals protecting cells from dengue CPE – CPE readout, HTS (AID 540333)
Conditions: Dengue virus CPE inhibition in host cells, at 20 µM; stronger effect = higher value

SMILES | CPE inhibition
CC(C(=O)Nc1sc2c(c1C(=O)NCC1CCCO1)CCC2)N1C(=O)c2ccccc2C1=O (stereo unspecified) | inactive
COc1ccc(CN2C(=O)/C(=C/c3ccncc3)SC2=S)cc1 | inactive
Cc1ccc(-n2c(SCC(N)=O)nc(O)cc2=O)cc1 | 1.35%
COCCCN(C(=S)Nc1c(C)cc(C)cc1C)C(C)c1ccncc1 (stereo unspecified) | 0.045%
O=C(NCCc1ccccc1)C(=O)Nc1nccs1 | 0.515%
O=C(O)c1ccc(NC(=O)c2cccc(N3C(=O)C4C5CCC(C5)C4C3=O)c2)cc1 (stereo unspecified) | 1.22%
CNC(=O)/C(C#N)=C/c1c(N(Cc2ccccc2)Cc2ccccc2)nc2ccccn2c1=O | 14.1% (active)
O=C(CNc1cc(S(=O)(=O)N2CCCC2)ccc1OCC(F)(F)F)Nc1cccc(C(F)(F)F)c1 | 15.3% (active)
CCCCn1c(=N)n(CCOc2ccc(C)cc2)c2ccccc21 | inactive
Cc1nn(CCC(N)=O)c2nc(-c3cccs3)cc(C(F)(F)F)c12 | inactive
COc1ccc(Nc2nc(-c3cccc([N+](=O)[O-])c3)nc3ccccc23)c(OC)c1 | 0.465%
CCOC(=O)c1cccc(S(=O)(=O)N2CCCC2)c1 | 0.06%
COc1ccc2oc(=O)c(/C(C)=N/Nc3nc(-c4cc(C)ccc4C)cs3)cc2c1 | inactive
O=C(N/N=C/c1ccc(Sc2nc3ccccc3[nH]2)o1)c1ccncc1 | 1.17%
O=C(COC(=O)c1ccccc1Cl)NC(=O)NCc1ccccc1 | inactive
N#C/C(=C\c1cccn1-c1ccccc1)C(=O)NC1CCCCC1 | 2.54%
Fc1cccc2sc(Nc3nc4ccccc4s3)nc12 | 0.65%
COc1ccc(CCN2C(=O)NC(NC(C)=O)(C(F)(F)F)C2=O)cc1OC (stereo unspecified) | 0.945%
N#Cc1c(-c2ccc(Cl)cc2)c(C#N)c(=O)n(N)c1N | 0.43%
CCCCCCCNC(=O)C1(CC2CC(c3cccc(Br)c3)=NO2)CCN(C(=O)Cc2ccc(F)cc2)CC1 (stereo unspecified) | 21.7% (active)
Cc1ccc(S(=O)(=O)c2cc(OC(=O)c3ccco3)ccc2OC(=O)c2ccco2)cc1 | 0.235%
CN(c1cccc(NC(=O)CN(c2ccc(Cl)c(Cl)c2)S(=O)(=O)c2ccccc2)c1)S(C)(=O)=O | 5.86%
CCOC(=O)c1ccc(-n2c(C)ccc2C)cc1 | 0.33%

SMILES | CPE inhibition
CC(C)(C)c1nnc(N/N=C/c2ccc(Br)cc2)n(N)c1=O | 27.6% (active)
COC(=O)c1sccc1N/N=C/c1cccc(OC)c1O | 2.21%
Cn1cccc1CC(=O)N/N=C/C=C/c1ccccc1 | 0.02%
C=CCN1C(=O)S/C(=C/c2ccc(Sc3nc4ccccc4[nH]3)o2)C1=O | 12.1% (active)
CCOC(=O)/C(N=Nc1sc(C(=O)OC)c(C)c1C(=O)OCC)=C(\O)CCl | 0.165%
COc1ccc(N(C(=O)C2COc3ccccc3O2)C(C(=O)NC2CCCCC2)c2ccccc2)cc1OC (stereo unspecified) | 4.27%
Clc1ccc(-n2nnnc2CN2CCOCC2)cc1Cl | 0.27%
CC(C)Oc1ccc(C(CC(=O)N(C)CCC#N)c2ccc(F)cc2)cc1 (stereo unspecified) | 0.65%
O=S(=O)(c1ccc(Cl)cc1)N1CCN(C(=S)Nc2ccc(F)c(Cl)c2)CC1 | 13.6% (active)
O=C(Cc1ccccc1)Nc1cc(Cl)ccc1Sc1ccccc1 | 0.52%
Cc1ccc(CN2C(=O)C(CC(C)C)Nc3ncnc(N4CCN(c5ccccc5)CC4)c32)cc1 (stereo unspecified) | 37.1% (active)
O=C1[C@@H]2[C@@H]3C[C@@H]([C@H]4ON=C(c5ccc(Cl)cc5)[C@@H]34)[C@@H]2C(=O)N1c1ccc2c(c1)OCO2 | inactive
CCCCNC(=O)CCCCC(=O)N/N=C/c1cccc(Cl)c1 | 0.96%
CCNC(=S)N(CCc1cccc(C)c1)Cc1cc2cc(OC)c(OC)cc2[nH]c1=O | 5.32%
Oc1c(C=C2N=c3ccccc3=N2)sc(=S)n1C1CCCC1 | 0.885%
CC(Sc1ncnc2ccccc12)C(=O)Nc1ccc2c(c1)OCCO2 (stereo unspecified) | 12.4% (active)
O=C(CNC(c1ccccc1)c1ccccc1)Nc1ccccc1-c1ccccc1 | 25.7% (active)
C/C(=N\NC(=O)CSc1nnc(C)s1)c1ccc(Cl)cc1 | inactive
Cc1ccc(C)c(OCC(=O)Nc2ccc(S(=O)(=O)Nc3ccccn3)cc2)c1 | 0.235%
COc1cc(SC)ccc1C(=O)NCCc1ccccc1 | 0.785%
Cc1ccc(NC(=O)c2ccc(NCCN)c([N+](=O)[O-])c2)cc1Cl | 0.22%
O=C(Nc1cc(S(=O)(=O)N2CCCC2)ccc1OCC(F)(F)F)c1ccc(F)cc1 | inactive
CCOC(=O)c1c(C)[nH]c(C(=O)COC(=O)[C@H](C)NC(=O)c2ccccc2Cl)c1C | 0.24%
